Our source for the max response values is PubChem BioAssay (NCATS).

SMILES strings stand for the structures. “And” between values parts separate entries of the source, which are not always exact repeats. Identical values can stand only once. Results filed as inconclusive are left out. The source made the active and inactive calls. Calls come from the whole dose curve; as a rule, active = well fitted curve in the direction sought with a large enough effect; inconclusive = small, poorly fitted or top-dose-only effect, or another doubt; inactive = no such curve, though single readings can be large or run the other way.
% is set by controls: 0 for no effect and ±100 for the full control effect.

The nature of the experiment: qHTS Assay for Identifying Gametocytocidal Compounds (AID 743244).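 Note: actives lower the fluorescent signal which means gametocytes are killed.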 As to conditions: P. falciparum 3D7 stage III-V gametocytes, alamarBlue, 72 h; max response: stronger effect = lower value. Put shortly: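 Stage III–V gametocytes of P. falciparum 3D7 were seeded at 20,000 cells/well onto pre-dispensed compounds. After 72 h, 37 °C, 5% CO2, alamarBlue was added for another 24 h.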
Consider `Oc1ccc(Cl)c2c1CCC2`, for which the max response was -5.98% (inactive).
`FC(F)OC(Cl)C(F)(F)F` (stereo not given): the max response is -3.13% (inactive).
Turning to `COc1ccc(C(=O)c2ccc(C)cc2)c(O)c1`, the max response was -6.86% (inactive).
The value for `CCCCCCCCCCCCCCCCOCCOCCOCCOCCOCCOCCOCCOCCOCCOCCOCCOCCOCCOCCOCCOCCOCCOCCOCCOCCO` was -3.08% (inactive); that for `COc1ccc2cc([C@H](C)CO)ccc2c1` was 13.6% (inactive).
In the case of `O=C(NNCNNC(=O)c1ccncc1)c1ccncc1`, the max response was 16.9% (inactive).
The value for `C(=C\c1ccncc1)/c1ccccc1` was 1.05% (inactive) and -0.436% (inactive); that for `CCCCCCCCCCCCCC(=O)OCC(COP(=O)([O-])OCC[N+](C)(C)C)OC(=O)CCCCCCCCCCCCC` (stereo not given) was 8.75% (inactive).
As to `CC(C)N1CCN(c2ccc(OC[C@H]3CO[C@](Cn4cncn4)(c4ccc(Cl)cc4Cl)O3)cc2)CC1`, the max response was 3.43% (inactive).
The value for `CC(C)(C)C(=O)OCC(=O)[C@H]1CC[C@H]2[C@@H]3CCC4=CC(=O)CC[C@]4(C)[C@H]3CC[C@]12C` was 6.08% (inactive).
With `CC/C=C\C/C=C\C/C=C\C/C=C\C/C=C\CCCC(=O)O`, the max response is -4.05% (inactive).
The value for `CSc1nc2cc(Oc3cccc(Cl)c3Cl)c(Cl)cc2[nH]1` was 0.358% (inactive).
Turning to `CN(C)CCCSc1ccccc1NC(=O)/C=C/c1ccccc1`, the max response is -4.09% (inactive).
With `CCCCC/C=C\C/C=C\C/C=C\CCCCC(=O)O`, the max response is 14.9% (inactive).
In the case of `Cn1nnnc1SCC1=C(C(=O)O)N2C(=O)[C@@H](NC(=O)[C@H](O)c3ccccc3)[C@H]2SC1` it was -1.19% (inactive).
